Test results: paper PMC5540273 (PLoS ONE, 2017)
Where “and” joins values, the source holds several entries; their conditions need not be identical. Identical values can stand only once. Like-named read-outs stand apart in the source and are kept apart here.

Assays:
EPHB6 = conditions: concentration: 1 μM, replicates: in singlicate, n = 1
ERBB2 = conditions: concentration: 1 μM, replicates: in singlicate, n = 1
ERBB3 = conditions: concentration: 1 μM, replicates: in singlicate, n = 1
ERBB4 = conditions: concentration: 1 μM, replicates: in singlicate, n = 1
ERK1 = tested on: T1, ERK1; conditions: concentration: 1 μM, replicates: in singlicate, n = 1
T1 construct: gene MAPK3

ERK2 = tested on: T2, ERK2; conditions: concentration: 1 μM, replicates: in singlicate, n = 1
T2 construct: gene MAPK1

ERK3 = tested on: T3, ERK3; conditions: concentration: 1 μM, replicates: in singlicate, n = 1
T3 construct: gene MAPK6

ERK4 = tested on: T4, ERK4; conditions: concentration: 1 μM, replicates: in singlicate; n = 1
T4 construct: gene MAPK4

ERK5 = tested on: T5, ERK5; conditions: concentration: 1 μM, replicates: in singlicate, n = 1
T5 construct: gene MAPK7

ERK8 = tested on: T6, ERK8; conditions: concentration: 1 μM, replicates: in singlicate, n = 1
T6 construct: gene MAPK15
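Further: KINOMEscan kinase panel screen.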

| Structure (SMILES) | %Inh (EPHB6) | %Inh (ERBB2) | %Inh (ERBB3) | %Inh (ERBB4) | %Inh (ERK1) | %Inh (ERK2) | %Inh (ERK3) | %Inh (ERK4) | %Inh (ERK5) | %Inh (ERK8) | %Inh (EPHB6; 1 µM) | %Inh (ERBB2; 1 µM) | %Inh (ERBB3; 1 µM) | %Inh (ERBB4; 1 µM) | %Inh (ERK1; 1 µM) | %Inh (ERK2; 1 µM) | %Inh (ERK3; 1 µM) | %Inh (ERK5; 1 µM) | %Inh (ERK8; 1 µM) |
| --- | --- | --- | --- | --- | --- | --- | --- | --- | --- | --- | --- | --- | --- | --- | --- | --- | --- | --- | --- |
| CCn1cnc2c(N)ncnc21 [GW345098] | 25% | 0% | 10% | 0% | 2% | 19% | 0% | 0% | 2% | 5% |  |  |  |  |  |  |  |  |  |
| Cc1cccc(Cn2ccn3c(=O)cc(N4CCOCC4)nc23)c1 [GSK2297542] | 24% | 1% | 0% | 27% | 20% | 5% | 27% | 32% | 0% | 0% |  |  |  |  |  |  |  |  |  |
| N#Cc1c(N2CCOCC2)sc(-c2ccn[nH]2)c1-c1ccc(Cl)cc1 | 38% | 0% | 22% | 11% | 0% | 24% | 0% | 0% | 0% | 5% |  |  |  |  |  |  |  |  |  |
| Cc1nnc(-c2ccc3ncc(-c4ccc(S(C)=O)cc4)n3c2)o1 (stereo not drawn) | 13% | 65% | 3% | 0% | 0% | 0% | 0% | 0% | 0% | 0% |  |  |  |  |  |  |  |  |  |
| O=c1cc(N2CCOCC2)nc2n(Cc3cccc(Cl)c3Cl)c(C3CC3)nn12 [GSK2358994] | 33% | 0% | 9% | 0% | 0% | 11% | 0% | 0% | 0% | 13% |  |  |  |  |  |  |  |  |  |
| O=C1Cc2cc(Nc3nc(NCc4cccc(S(=O)(=O)C(F)(F)F)c4)ncc3C(F)(F)F)ccc2N1 | 0% | 6% | 9% | 4% | 0% | 9% | 31% | 25% | 0% | 0% |  |  |  |  |  |  |  |  |  |
| Nc1nc(-c2ccc3c(N)n[nH]c3c2)cc(N2CCCC2)n1 [GSK2227430] | 19% | 0% | 0% | 8% | 0% | 0% | 0% | 24% | 0% | 0% |  |  |  |  |  |  |  |  |  |
| O=c1cc(N2CCOCC2)nc2n(Cc3cccc4ccccc34)ccn12 [GSK2333389] | 12% | 0% | 0% | 0% | 3% | 0% | 0% | 25% | 0% | 43% |  |  |  |  |  |  |  |  |  |
| CCc1nc(-c2cccc(C)c2)c(-c2ccnc(NCc3ccccc3)c2)s1 | 5% | 22% | 2% | 3% | 0% | 11% | 0% | 5% | 3% | 0% |  |  |  |  |  |  |  |  |  |
| COc1cc2ncn(-c3cc(OCc4sccc4Cl)c(C(N)=O)s3)c2cc1OC [GSK448459] | 28% | 44% | 0% | 31% | 0% | 0% | 8% | 0% | 0% | 20% |  |  |  |  |  |  |  |  |  |
| COc1ccc(COc2cc(-n3cnc4ccccc43)sc2C(N)=O)cc1 [GSK1024304] | 0% | 28% | 0% | 24% | 5% | 0% | 15% | 13% | 8% | 0% |  |  |  |  |  |  |  |  |  |
| CC(C)Oc1ccc2c(-c3ccnc(Nc4ccc(N5CCN(C)CC5)cc4)n3)cnn2n1 [GW696155] | 70% | 53% | 14% | 39% | 0% | 0% | 92.1% | 47% | 45% | 98% |  |  |  |  |  |  |  |  |  |
| c1ccc(-c2n[nH]cc2-c2ccnc3ccccc23)nc1 [GW271431] | 10% | 9% | 0% | 25% | 0% | 6% | 10% | 11% | 0% | 0% |  |  |  |  |  |  |  |  |  |
| O=C(NCCNc1ccnc(Nc2ccc(F)cc2)n1)c1cc2ccccc2s1 [GSK1379874] | 11% | 1% | 0% | 51% | 0% | 0% | 0% | 3% | 0% | 0% |  |  |  |  |  |  |  |  |  |
| O=C(Nc1cccc(-c2nn3ncccc3c2-c2ccnc(Nc3cccc(C(F)(F)F)c3)n2)c1)c1c(F)cccc1F [GSK299495] | 30% | 92.1% | 56% | 98.4% | 0% | 0% | 7% | 18% | 0% | 0% |  |  |  |  |  |  |  |  |  |
| COc1ccc(S(=O)(=O)NC2CCN(c3cc(C)nc(Nc4cccc(C#N)c4)n3)CC2)cc1.O=C(O)C(F)(F)F [GSK1653539] | 14% | 0% | 0% | 0% | 0% | 0% | 13% | 0% | 0% | 0% |  |  |  |  |  |  |  |  |  |
| CSc1ccc(-c2cc3ncnc(SCC(=O)O)c3s2)cc1 | 33% | 22% | 7% | 0% | 0% | 19% | 0% | 14% | 2% | 18% |  |  |  |  |  |  |  |  |  |

| Structure (SMILES) | %Inh (EPHB6) | %Inh (ERBB2) | %Inh (ERBB3) | %Inh (ERBB4) | %Inh (ERK1) | %Inh (ERK2) | %Inh (ERK3) | %Inh (ERK4) | %Inh (ERK5) | %Inh (ERK8) | %Inh (EPHB6; 1 µM) | %Inh (ERBB2; 1 µM) | %Inh (ERBB3; 1 µM) | %Inh (ERBB4; 1 µM) | %Inh (ERK1; 1 µM) | %Inh (ERK2; 1 µM) | %Inh (ERK3; 1 µM) | %Inh (ERK5; 1 µM) | %Inh (ERK8; 1 µM) |
| --- | --- | --- | --- | --- | --- | --- | --- | --- | --- | --- | --- | --- | --- | --- | --- | --- | --- | --- | --- |
| Cc1cccc(-c2nc(-c3ccc(S(C)(=O)=O)cc3)sc2-c2ccncc2)c1 | 46% | 4% | 9% | 0% | 6% | 29% | 6% | 0% | 2% | 0% |  |  |  |  |  |  |  |  |  |
| Cc1cn2c(=O)cc(N3CCOCC3)nc2n1Cc1cccc(Cl)c1Cl [GSK2334006] | 0% | 20% | 0% | 33% | 0% | 13% | 21% | 0% | 0% | 24% |  |  |  |  |  |  |  |  |  |
| COc1cc(Nc2nccc(N3CCC(NC(=O)c4cccc(NC(C)=O)c4)C3)n2)cc(OC)c1OC (stereo not drawn) [GSK1379754] | 78% | 16% | 0% | 1% | 0% | 14% | 0% | 1% | 0% | 0% |  |  |  |  |  |  |  |  |  |
| Cc1ccc(C(=O)NCC(N)=O)cc1-n1c(C)cc(OCc2ccc(F)cc2F)c(Br)c1=O | 6% | 36% | 0% | 0% | 6% | 0% | 0% | 0% | 13% | 13% |  |  |  |  |  |  |  |  |  |
| NS(=O)(=O)c1cccc(-c2ccc3nccc(-c4cccc(S(N)(=O)=O)c4)c3c2)c1 [GW867253] | 0% | 11% | 0% | 7% | 0% | 0% | 0% | 0% | 0% | 1% |  |  |  |  |  |  |  |  |  |
| O=C(Nc1n[nH]c2cc(-c3cccc(F)c3)ccc12)C1CC1 [SB-735464] | 14% | 21% | 0% | 7% | 0% | 0% | 0% | 0% | 8% | 32% |  |  |  |  |  |  |  |  |  |
| NS(=O)(=O)CCc1cccc(Nc2nccc(-c3c(-c4cccc(NC(=O)c5c(F)cccc5F)c4)nn4ccccc34)n2)c1 [GSK336735] | 97.1% | 98.7% | 94% | 100% | 7% | 0% | 0% | 10% | 45% | 0% |  |  |  |  |  |  |  |  |  |
| Nc1nccc(-c2c(-c3ccc(F)cc3)ncn2C2CCN(CC(F)(F)F)CC2)n1 [SB-236560] | 44% | 59% | 4% | 34% | 0% | 0% | 0% | 0% | 0% | 16% |  |  |  |  |  |  |  |  |  |
| Cc1nnc(-c2ccc(C)c(-c3ccc(C(=O)Nc4ccc(NS(C)(=O)=O)cc4)cc3)c2)o1 [GW702865] | 10% | 33% | 20% | 8% | 10% | 0% | 0% | 0% | 0% | 0% |  |  |  |  |  |  |  |  |  |
| Cc1ccc(NC(=O)c2ccnc(N3CCN(C)CC3)c2)cc1-c1ccc(C(=O)NCC2CC2)cc1 [GW775604] | 0% | 0% | 0% | 0% | 0% | 0% | 0% | 0% | 0% | 0% |  |  |  |  |  |  |  |  |  |
| [2H]C([2H])(c1cccc(C(F)(F)F)c1C)n1ccn2c(=O)nc(N3CCOCC3)cc12 [GSK2336394] | 11% | 20% | 0% | 24% | 0% | 0% | 0% | 0% | 0% | 0% |  |  |  |  |  |  |  |  |  |
| NS(=O)(=O)c1cccc(-c2ccc3ncc(N4CCOCC4)nc3c2)c1 [GSK1535721] | 25% | 32% | 11% | 1% | 0% | 0% | 0% | 0% | 10% | 0% |  |  |  |  |  |  |  |  |  |
| Cl.Nc1ncnc2occ(-c3ccc(NC(=O)Nc4cc(C(F)(F)F)ccc4F)cc3)c12 [SB-707548] | 98.6% | 44% | 24% | 23% | 0% | 0% | 0% | 8% | 12% | 99.2% |  |  |  |  |  |  |  |  |  |
| Cc1nnc(-c2ccc3occ(-c4ccc(C(C)O)cc4)c3c2)o1 (stereo not drawn) | 15% | 0% | 9% | 0% | 0% | 0% | 15% | 10% | 7% | 31% |  |  |  |  |  |  |  |  |  |
| C[C@@H](Oc1cc(-n2cnc3ccc(NC(=O)NC(C)(C)C)cc32)sc1C(N)=O)c1ccccc1Cl [GSK346294] | 21% | 15% | 22% | 0% | 0% | 0% | 7% | 19% | 0% | 0% |  |  |  |  |  |  |  |  |  |
| Cl.Cl.Cl.Fc1ccc(-c2ncn(C3CCNCC3)c2-c2ccnc(Nc3ccccc3)n2)cc1 [SB-238039] |  |  |  |  |  |  |  | 0% |  |  | 3% and 0% | 92% and 79% | 67% and 7% | 47% and 46% | 60% and 11% | 37% and 26% | 0% and 18% | 46% and 0% | 0% and 10% |
